Records with an inconclusive call do not appear. A number with no mark means an inactive call. Active and inactive are the calls of the source. Calls come from the whole dose curve.
test: Cell Viability - HepG2 (AID 433); details: qHTS;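 note: potency for ATP loss meaning cytotoxicity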
Excerpt: NIH Chemical Genomics Center [NCGC]
NIH Molecular Libraries Screening Centers Network [MLSCN]
National Institutes of Environmental Health Sciences [NIEHS]
National Toxicology Program [NTP]
We have developed a 1536-well cell-based assay for quantitative high throughput screening (qHTS) against a number of cell lines to determine in vitro cytotoxicity of small molecules. This particular assay uses the HepG2 cell line which is derived from hepatocellular carcinoma.
NCGC Assay Protocol Summary:
The CellTiter-Glo luminescent cell viability assay (Promega) is a homogeneous method to measure the number of viable cells in culture. The end point readout of this assay is based on quantitation of intracellular ATP, an indicator of metabolic activity, using the luciferase reaction. Luciferase catalyzes the oxidation of beetle Luciferin to oxyluciferin and light in the presence of ATP. The luminescent signal is proportional to amount of ATP present.
Using the CellTiter-Glo luminescent cell viability assay, the amount of cellular ATP was measured in the HepG2 cell line with complete culture medium following compound treatment for 40 hours. The assay was performed in opaque white Kalypsys 1536-well plates. In the screen, tamoxifen and doxorubicin were used as positive controls. Library compounds were measured for their ability to cause acute toxicity in the cell line, as reflected by a decrease in intracellular ATP levels, in a concentration-dependent manner. Data were normalized to the controls for basal activity (DMSO only) and 100% inhibition (100 uM tamoxifen). AC50 values were determined from concentration-response data modeled with the standard Hill equation.
qHTS protocol fo CellTiter Glo HepG2 cellular assay
[Step] [Parameter] [Value] [Description]
1. Reagent; 5 uL; 1500 HepG2 cells/well
2. Time; 5 hr; 37 °C incubation
4. Controls; 23 nL; Tamoxifen 0.34 uM to 100 uM & Doxorubicin 0.02 nM to 100 uM
5. Time; 40 hr; 37 °C incubation
6. Reagent; 5 uL; CellTiter Glo reagent
7. Time; 20 min; Room Temperature
8. Detection; Luminescence; Viewlux plate reader
Keywords: cell viability, cytotoxicity, HepG2 cell line, luminescence, NTPHTS, NTPHTS_NCGC, NIEHS, EPA, DSSTox, MLSMR, MLSCN, NIH Roadmap, qHTS, NCGC
Potency is the fitted concentration of half-maximal effect.

Row | SMILES | Potency
1 | Cc1cc(O)ccc1Cl | > 92 µM
2 | O=[N+]([O-])c1c2ccccc2cc2ccccc12 | > 92 µM
3 | O=[N+]([O-])c1cc([N+](=O)[O-])c2ccccc2c1 | > 92 µM
4 | O=S(=O)(c1ccc(Cl)cc1)c1ccc(Cl)cc1 | > 92 µM
5 | CCCCOC(=O)c1ccccc1C(=O)OCc1ccccc1 | > 92 µM
6 | OCCCBr | > 92 µM
7 | CCCCCCCCc1ccc(O)cc1 | > 92 µM
8 | O=C(O)C(Cl)Cl | > 92 µM
9 | COc1ccc(C(c2ccc(OC)cc2)C(Cl)(Cl)Cl)cc1 | > 92 µM
10 | COC(C)(C)CCCC(C)C/C=C/C(C)=C/C(=O)OC(C)C (stereo not given) | > 92 µM
11 | O=C(O)COc1ccccc1 | > 92 µM
12 | c1cc2ccc3cccc4ccc(c1)c2c34 | > 92 µM
13 | C=CC(=O)NCNC(=O)C=C | > 92 µM
14 | CCCCC(CC)COC(=O)c1ccccc1C(=O)OCC(CC)CCCC (stereo not given) | > 92 µM
15 | CN(C)NC(=O)CCC(=O)O | > 92 µM
16 | CC(C)(O)C(=O)Nc1ccc([N+](=O)[O-])c(C(F)(F)F)c1 | > 92 µM
17 | O=[N+]([O-])c1c(Cl)c(Cl)cc(Cl)c1Cl | > 92 µM
18 | C1CCC(NC2CCCCC2)CC1 | > 92 µM
19 | CCOCCOC(C)=O | > 92 µM
20 | CC(=O)[O][Hg][c]1ccccc1 | 25.1 µM (active)
21 | Nc1ccc(Sc2ccc(N)cc2)cc1 | > 92 µM
22 | Nc1ccc([N+](=O)[O-])cc1 | > 92 µM
23 | CCOP(=O)(NC(C)C)Oc1ccc(SC)c(C)c1 (stereo not given) | > 92 µM
24 | CN(C)[C@@H]1C(=O)C(C(N)=O)=C(O)[C@@]2(O)C(=O)C3=C(O)c4c(O)cccc4[C@@](C)(O)[C@H]3[C@H](O)[C@@H]12 | > 92 µM
25 | Nc1ccc(Cl)cc1 | > 92 µM
